Assay results published in PubChem BioAssay (EPA / NIEHS).
Active and inactive are the calls of the source. The calls were made as follows: active = hit-call score of the fitted dose curve at least 0.9, where 1 is the maximum; inactive = score below 0.9.

Columns and labels:
[1] = read-out: Plasminogen activator inhibitor-1 (PAI1), SERPINE1 (gene 5054); experiment: BSK_hDFCGF_PAI1: BioMAP Diversity Plus: hDFCGF Assay for Plasminogen activator inhibitor-1 (PAI1) Biomarker Activity (AID 2283066); conditions: primary human foreskin fibroblasts; actives raise or lower the signal
In short: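 Human foreskin fibroblasts in the hDFCGF system were dosed with compound for 24 h; PAI-1 was quantified by ELISA. Bidirectional curve fitting used DMSO as negative control and baseline.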

[2] = read-out: Intercellular Adhesion Molecule 1 (ICAM1), ICAM1 (gene 3383); experiment: BSK_KF3CT_ICAM1: BioMAP Diversity Plus: KF3CT Assay for Intercellular Adhesion Molecule 1 (ICAM1) Biomarker Activity (AID 2283067); conditions: primary human keratinocytes with fibroblasts; actives raise or lower the signal
In short: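 Cell-surface ICAM-1 was measured by ELISA 24 h after dosing primary human skin keratinocytes co-cultured with fibroblasts. Parallel SRB staining tracked overt cytotoxicity. Gain or loss of signal was fitted relative to DMSO.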

[3] = read-out: Interferon-gamma inducible Protein 10 (IP10), CXCL10 (gene 3627); experiment: BSK_KF3CT_IP10: BioMAP Diversity Plus: KF3CT Assay for Interferon-gamma inducible Protein 10 (IP10) Biomarker Activity (AID 2283068); conditions: primary human keratinocytes with fibroblasts; actives raise or lower the signal
In short: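 KF3CT co-culture (keratinocytes + foreskin fibroblasts), 24 h compound, IP-10 by ELISA; bidirectional fit vs DMSO baseline.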

[4] = BSK_KF3CT_SRB: Viability Assessment in the BioMAP Diversity Plus: KF3CT Assay (AID 2283069); conditions: primary human keratinocytes with fibroblasts;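 also: total protein by sulforhodamine B staining as a cytotoxicity measure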
In short: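 Human keratinocyte and foreskin fibroblast co-culture exposed to chemical for 24 h. Total protein measured in parallel cultures by 0.1% sulforhodamine B staining after 10% TCA fixation, read at 560 nm; bidirectional fit relative to DMSO.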

[5] = read-out: Interleukin-1 alpha (IL1a), IL1A (gene 3552); experiment: BSK_KF3CT_IL1a: BioMAP Diversity Plus: KF3CT Assay for Interleukin-1 alpha (IL1a) Biomarker Activity (AID 2283070); conditions: primary human keratinocytes with fibroblasts; actives raise or lower the signal
In short: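 Primary human keratinocyte plus foreskin fibroblast co-culture, dosed and measured at 24 h in 96-well plates. IL-1a level quantified by ELISA; bidirectional fit relative to DMSO.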

[6] = read-out: TIMP metallopeptidase inhibitor 2 (TIMP2), TIMP2 (gene 7077); experiment: BSK_KF3CT_TIMP2: BioMAP Diversity Plus: KF3CT Assay for TIMP metallopeptidase inhibitor 2 (TIMP2) Biomarker Activity (AID 2283071); conditions: primary human keratinocytes with fibroblasts; actives raise or lower the signal
In short: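 Human primary keratinocyte/foreskin fibroblast co-culture dosed with chemical and sampled at 24 h. TIMP-2 levels quantified by ELISA; bidirectional fitting against DMSO negative control as baseline.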

[7] = read-out: Transforming growth factor beta 1 (TGFb1), TGFB1 (gene 7040); experiment: BSK_KF3CT_TGFb1: BioMAP Diversity Plus: KF3CT Assay for Transforming growth factor beta 1 (TGFb1) Biomarker Activity (AID 2283072); conditions: primary human keratinocytes with fibroblasts; actives raise or lower the signal
In short: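 Human keratinocyte plus foreskin fibroblast primary co-culture, dosed with chemical for 24 h. TGF-b1 quantified by ELISA. Activity fitted bidirectionally against DMSO negative control as baseline.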

[8] = read-out: Matrix Metallopeptidase 9 (MMP9), MMP9 (gene 4318); experiment: BSK_KF3CT_MMP9: BioMAP Diversity Plus: KF3CT Assay for Matrix Metallopeptidase 9 (MMP9) Biomarker Activity (AID 2283074); conditions: primary human keratinocytes with fibroblasts; actives raise or lower the signal;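 as to AC50: MMP9 protein level quantified by ELISA in the co-culture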
In short: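 Human keratinocyte and foreskin fibroblast co-culture exposed to chemicals for 24 h; MMP9 biomarker measured by ELISA, bidirectional fitting relative to DMSO; cytotoxicity tracked by SRB total protein staining in parallel cultures.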

[9] = read-out: urokinase plasminogen activator (uPA), PLAU (gene 5328); experiment: BSK_KF3CT_uPA: BioMAP Diversity Plus: KF3CT Assay for urokinase plasminogen activator (uPA) Biomarker Activity (AID 2283075); conditions: primary human keratinocytes with fibroblasts; actives raise or lower the signal
In short: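 Primary human keratinocyte/foreskin fibroblast co-culture exposed to chemical; uPA measured by ELISA at 24 h. Bidirectional fit versus DMSO, with parallel SRB total-protein staining for cytotoxicity.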

[10] = read-out: CD40, CD40 (gene 958); experiment: BSK_LPS_CD40: BioMAP Diversity Plus: LPS Assay for CD40 Biomarker Activity (AID 2283076); conditions: primary human HUVEC with PBMC; actives raise or lower the signal
In short: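 In the LPS system of human endothelial cells with peripheral blood mononuclear cells, CD40 levels were read by ELISA 24 h post-treatment. Signal changes in either direction were fitted against the DMSO baseline, with parallel SRB protein staining.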

[11] = read-out: E-selectin (Homo sapiens) (UniProt P16581); experiment: BSK_LPS_Eselectin: BioMAP Diversity Plus: LPS Assay for Eselectin Biomarker Activity (AID 2283077); conditions: primary human HUVEC with PBMC; actives raise or lower the signal
In short: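 E-selectin ELISA on LPS-stimulated endothelial cell/PBMC co-cultures, read 24 h post-treatment; gains and losses fitted against DMSO. Parallel SRB staining (0.1% SRB after 10% TCA fixation, 560 nm) flags overt cytotoxicity.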

[12] = read-out: Interleukin-8 (IL8), CXCL8 (gene 3576); experiment: BSK_LPS_IL8: BioMAP Diversity Plus: LPS Assay for Interleukin-8 (IL8) Biomarker Activity (AID 2283078); conditions: primary human HUVEC with PBMC; actives raise or lower the signal
In short: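 ELISA read-out of IL-8 after 24 h chemical treatment of LPS-activated endothelial/PBMC human primary co-cultures. Changes either up or down relative to DMSO; overt cytotoxicity checked by sulforhodamine B staining in parallel wells.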

[13] = BSK_LPS_SRB: Viability Assessment in the BioMAP Diversity Plus: LPS Assay (AID 2283079); conditions: primary human HUVEC with PBMC;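 also: total protein by sulforhodamine B absorbance as a cytotoxicity measure; measured one day after compound addition; fitted in both directions against DMSO so loss or gain of signal counts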
In short: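 SRB viability endpoint: cells fixed with 10% TCA, stained with 0.1% SRB, read at 560 nm, 24 h post-dose. HUVEC/PBMC co-culture; signal change in either direction scored relative to DMSO.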

[14] = read-out: Interleukin-1 alpha (IL1a), IL1A (gene 3552); experiment: BSK_LPS_IL1a: BioMAP Diversity Plus: LPS Assay for Interleukin-1 alpha (IL1a) Biomarker Activity (AID 2283080); conditions: primary human HUVEC with PBMC; actives raise or lower the signal
In short: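 Readout is IL-1a level by ELISA, 24 h post-dose, fitted as gain or loss relative to DMSO. System: LPS-activated human primary co-culture of vascular endothelium and peripheral blood mononuclear cells, with parallel SRB total-protein cytotoxicity.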

[15] = read-out: Monocyte Chemoattractant Protein-1 (MCP1), CCL2 (gene 6347); experiment: BSK_LPS_MCP1: BioMAP Diversity Plus: LPS Assay for Monocyte Chemoattractant Protein-1 (MCP1) Biomarker Activity (AID 2283081); conditions: primary human HUVEC with PBMC; actives raise or lower the signal;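 as to AC50: secreted MCP-1 protein quantified by ELISA in culture supernatant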
In short: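 Secreted MCP-1 read by ELISA at 24 h post-dosing in an LPS-activated co-culture of endothelial cells with peripheral blood mononuclear cells. Fits run in both directions, DMSO as baseline; parallel SRB staining tracks overt cytotoxicity.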

[16] = BSK_LPS_PGE2: BioMAP Diversity Plus: LPS Assay for Prostaglandin E2 (PGE2) Biomarker Activity (AID 2283082); conditions: primary human HUVEC with PBMC; actives raise or lower the signal;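 as to AC50: secreted prostaglandin E2 measured by ELISA in LPS-stimulated co-culture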
In short: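 HUVEC plus PBMC co-culture stimulated with LPS; secreted PGE2 quantified by ELISA 24 h after chemical dosing. Activity fitted bidirectionally against DMSO as negative control and baseline; parallel SRB total-protein staining served as cytotoxicity check.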

[17] = read-out: Macrophage colony-stimulating factor (MCSF), CSF1 (gene 1435); experiment: BSK_LPS_MCSF: BioMAP Diversity Plus: LPS Assay for Macrophage colony-stimulating factor (MCSF) Biomarker Activity (AID 2283083); conditions: primary human HUVEC with PBMC; actives raise or lower the signal
In short: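 Bidirectional fitting against DMSO was applied to M-CSF levels read by ELISA at 24 h post-dose. The system pairs human umbilical vein endothelium with peripheral blood mononuclear cells; parallel SRB staining tracked cytotoxicity.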

[18] = read-out: Tissue Factor, F3 (gene 2152); experiment: BSK_LPS_TissueFactor: BioMAP Diversity Plus: LPS Assay for Tissue Factor Biomarker Activity (AID 2283084); conditions: primary human HUVEC with PBMC; actives raise or lower the signal
In short: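 Compound was added to an endothelial cell/PBMC co-culture, and after 24 h tissue factor (CD142) was read by ELISA. Gain or loss of signal was fitted against a DMSO baseline, and parallel SRB staining (560 nm) tracked overt cytotoxicity.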

[19] = read-out: Tumor necrosis factor (Homo sapiens) (UniProt P01375); experiment: BSK_LPS_TNFa: BioMAP Diversity Plus: LPS Assay for Tumour Necrosis Factor alpha (TNFa) Biomarker Activity (AID 2283085); conditions: primary human HUVEC with PBMC; actives raise or lower the signal;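 as to AC50: TNFa protein level quantified by ELISA in the co-culture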
In short: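 Human umbilical vein endothelial cells co-cultured with PBMC were exposed to test chemical and TNFa measured by ELISA 24 h after dosing. Bidirectional curve fitting was done relative to DMSO as negative control and baseline.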

[20] = read-out: C-C motif chemokine 2 (Homo sapiens) (UniProt P13500); experiment: BSK_KF3CT_MCP1: BioMAP Diversity Plus: KF3CT Assay for Monocyte Chemoattractant Protein 1 (MCP1/CCL2) Biomarker Activity (AID 2283073); conditions: primary human keratinocytes with fibroblasts; actives raise or lower the signal
In short: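 ELISA read-out of MCP-1, 24 h post-dose, in primary human skin keratinocytes co-cultured with fibroblasts. Parallel SRB staining monitors cytotoxicity; changes fitted both directions relative to DMSO.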

Chain of E-selectin (Homo sapiens) (P16581 whole entry, looked up): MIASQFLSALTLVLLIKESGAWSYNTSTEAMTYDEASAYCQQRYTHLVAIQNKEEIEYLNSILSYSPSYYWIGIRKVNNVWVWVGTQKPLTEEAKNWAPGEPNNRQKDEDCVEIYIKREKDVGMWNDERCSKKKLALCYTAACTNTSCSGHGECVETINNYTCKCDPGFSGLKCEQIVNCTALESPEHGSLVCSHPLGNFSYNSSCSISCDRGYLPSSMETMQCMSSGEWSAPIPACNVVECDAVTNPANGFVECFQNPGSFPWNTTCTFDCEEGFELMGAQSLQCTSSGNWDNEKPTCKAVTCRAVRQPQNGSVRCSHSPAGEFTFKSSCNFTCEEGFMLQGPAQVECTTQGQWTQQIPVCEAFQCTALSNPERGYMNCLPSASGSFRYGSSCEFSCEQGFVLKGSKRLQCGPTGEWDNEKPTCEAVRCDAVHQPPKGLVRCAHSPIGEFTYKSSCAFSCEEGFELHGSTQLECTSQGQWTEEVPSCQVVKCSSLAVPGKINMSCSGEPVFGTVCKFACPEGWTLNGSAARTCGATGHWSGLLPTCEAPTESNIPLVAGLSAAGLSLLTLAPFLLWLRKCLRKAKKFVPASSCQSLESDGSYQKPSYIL
Chain of Tumor necrosis factor (Homo sapiens) (P01375 whole entry, looked up): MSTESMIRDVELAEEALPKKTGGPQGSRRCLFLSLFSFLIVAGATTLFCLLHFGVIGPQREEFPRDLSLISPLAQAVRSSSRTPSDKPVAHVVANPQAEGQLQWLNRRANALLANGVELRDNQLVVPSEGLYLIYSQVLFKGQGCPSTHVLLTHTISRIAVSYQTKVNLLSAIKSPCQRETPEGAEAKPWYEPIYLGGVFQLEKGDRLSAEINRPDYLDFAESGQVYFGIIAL

ClC1=C(Cl)C2(Cl)C3C(Cl)C=CC3C1(Cl)C2(Cl)Cl (stereo unspecified)
AC50 [1]: 9.78 µM (active)
AC50 [2]: 30.2 µM (active)
AC50 [3]: 15.3 µM (active)
AC50 [4]: 28.6 µM (active)
AC50 [5]: 27.3 µM (active)
AC50 [6]: 24.6 µM (active)
AC50 [7]: 14 µM (active)
AC50 [8]: 13.8 µM (active)
AC50 [9]: 31 µM (active)
AC50 [10]: 30.9 µM (active)
AC50 [11]: 30.6 µM (active)
AC50 [12]: 31.6 µM (active)
AC50 [13]: 29.5 µM (active)
AC50 [14]: 30 µM (active)
AC50 [15]: 31.4 µM (active)
outcome [16]: inactive
AC50 [17]: 29.5 µM (active)
AC50 [18]: 32.2 µM (active)
AC50 [19]: 33.5 µM (active)

c1ccc(NNc2ccccc2)cc1
outcome [1]: inactive
outcome [2]: inactive
outcome [3]: inactive
outcome [4]: inactive
outcome [5]: inactive
outcome [6]: inactive
outcome [7]: inactive
outcome [8]: inactive
outcome [9]: inactive
outcome [10]: inactive
outcome [11]: inactive
outcome [12]: inactive
outcome [13]: inactive
outcome [14]: inactive
outcome [15]: inactive
AC50 [16]: 10.6 µM (active)
outcome [17]: inactive
outcome [18]: inactive

Nc1cc(Cl)cc(C(=O)O)c1Cl
outcome [1]: inactive
outcome [2]: inactive
outcome [3]: inactive
outcome [4]: inactive
outcome [5]: inactive
outcome [6]: inactive
outcome [7]: inactive
outcome [8]: inactive
outcome [9]: inactive
outcome [10]: inactive
outcome [11]: inactive
outcome [12]: inactive
outcome [13]: inactive
outcome [14]: inactive
outcome [15]: inactive
outcome [16]: inactive
outcome [17]: inactive
outcome [18]: inactive

CO[C@@H]1[C@H](OC(=O)NC(=O)CCl)CC[C@]2(CO2)[C@H]1[C@@]1(C)O[C@@H]1CC=C(C)C
outcome [1]: inactive
outcome [2]: inactive
AC50 [3]: 8.27 µM (active)
outcome [4]: inactive
AC50 [5]: 7.91 µM (active)
outcome [6]: inactive
outcome [7]: inactive
AC50 [8]: 6.36 µM (active)
outcome [9]: inactive
AC50 [10]: 3.77 µM (active)
AC50 [11]: 9.98 µM (active)
outcome [12]: inactive
outcome [13]: inactive
AC50 [14]: 6.19 µM (active)
outcome [15]: inactive
AC50 [16]: 6.2 µM (active)
AC50 [17]: 3.16 µM (active)
outcome [18]: inactive
AC50 [19]: 10 µM (active)

Nc1ccc(Oc2ccc(N)cc2)cc1
outcome [1]: inactive
outcome [2]: inactive
outcome [3]: inactive
outcome [4]: inactive
outcome [5]: inactive
outcome [6]: inactive
outcome [7]: inactive
outcome [8]: inactive
outcome [9]: inactive
outcome [10]: inactive
outcome [11]: inactive
outcome [12]: inactive
outcome [13]: inactive
outcome [14]: inactive
outcome [15]: inactive
AC50 [16]: 12.7 µM (active)
outcome [17]: inactive
outcome [18]: inactive
outcome [19]: inactive

CCCCCCCCCCCCCN1CC(C)OC(C)C1 (stereo unspecified)
outcome [1]: inactive
outcome [2]: inactive
outcome [4]: inactive
outcome [5]: inactive
outcome [6]: inactive
outcome [7]: inactive
outcome [20]: inactive
outcome [8]: inactive
outcome [9]: inactive
outcome [10]: inactive
outcome [11]: inactive
outcome [12]: inactive
outcome [13]: inactive
outcome [14]: inactive
outcome [15]: inactive
outcome [16]: inactive
outcome [17]: inactive
outcome [18]: inactive
outcome [19]: inactive

Nc1ccc([N+](=O)[O-])cc1
outcome [1]: inactive
outcome [2]: inactive
outcome [3]: inactive
outcome [4]: inactive
outcome [5]: inactive
outcome [6]: inactive
outcome [7]: inactive
outcome [8]: inactive
outcome [9]: inactive
outcome [10]: inactive
outcome [11]: inactive
outcome [12]: inactive
outcome [13]: inactive
outcome [14]: inactive
outcome [15]: inactive
outcome [16]: inactive
outcome [17]: inactive
outcome [18]: inactive
outcome [19]: inactive
